Assay results from PubChem BioAssay AID588405 (Sanford-Burnham Center for Chemical Genomics, 2011).
About 6,200 (1.7%) of roughly 360,000 compounds were called active.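 Rule for the calls: active = inhibition of at least 50% at 20 µM; inactive = the rest.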 Shown is part of a subset that was picked to be rich in actives.

Assay: Peg3 promoter-driven luciferase inhibitors, primary screen, cell-based, HeLa, luciferase luminescence (AID 588405)
Conditions: HeLa PEG-Prom luciferase reporter, overnight, at 20 µM, hits give high values

SMILES | inhibition
CC(C)CC(N=C1NC(C)(C)Cc2ccccc21)C(=O)O (stereo unspecified) | 0.64% (inactive)
COc1ccccc1CNC(=O)c1cc(-c2cc(F)ccc2OC)n[nH]1 | 0.22% (inactive)
O=C(c1ccc(F)cc1)n1c(=S)nc2ccccn21 | -101% (inactive)
Cc1ccc2nc(-c3ccc(Br)cc3)cn2c1 | 55.6% (active)
Cc1ccccc1NC(=O)Cc1nc(COC(=O)c2ccc(C(F)(F)F)cc2)cs1 | -7.19% (inactive)
Cc1cccc(CNC(=O)c2sc(=O)n(Cc3ccccc3C)c2C)c1 | 3.15% (inactive)
Cc1ccc(N(Cc2cc(=O)[nH]c3ccccc23)C(=O)CCl)cc1 | 106% (active)
Cc1ccc(-n2c(SCC(=O)N/N=C/C=C/c3ccccc3[N+](=O)[O-])nc3ccccc3c2=O)cc1 | 6.9% (inactive)
Cc1cccc(-c2cnc(C(O)c3ccc4ccccc4c3)[nH]2)c1 (stereo unspecified) | 5.95% (inactive)
CCOC1=C2[C@@H](CN(S(=O)(=O)c3ccc(C)cc3)[C@H]2c2ccccc2F)[C@H]2C(=O)N(Cc3ccccc3)C(=O)[C@H]2C1 | 6.76% (inactive)
Cc1ccc(OCC(=O)c2cc(C)n(Cc3ccco3)c2C)c([N+](=O)[O-])n1 | 55.6% (active)
Cc1cc(=O)oc2cc(OCC(=O)Nc3nnc(C4CC4)s3)ccc12 | 2.23% (inactive)
COc1ccc(CCNC(=O)CN(c2ccccc2)S(C)(=O)=O)cc1OC | 18.5% (inactive)
Cc1ccsc1C(=O)OCC(=O)NCCc1ccccc1 | -156% (inactive)
C=CCc1cccc2cc(C(=O)N3CCN(C(=O)OCC)CC3)c(=O)oc12 | 22.4% (inactive)
CC1(C(=O)O)CCCN(C(=O)/C=C/c2ccccc2)C1 (stereo unspecified) | 5.91% (inactive)
O=c1c2cc(Br)ccc2nc(-c2cccc(Cl)c2)n1O | 31.2% (inactive)
O=C(NCc1cccnc1)c1ccc2nc([C@@H]3O[C@H](CO)[C@H](O)[C@H](O)[C@H]3O)[nH]c2c1 | 15.8% (inactive)
O=C(Nc1ccccc1Cl)/C(Cl)=C(\Cl)S(=O)c1ccccc1 (stereo unspecified) | 108% (active)
CCC(C)Cn1c(O)cc2nn(-c3nc4ccccc4s3)c(=O)c-2c1C (stereo unspecified) | 96.7% (active)
S=C(NN=Cc1ccccn1)Nc1ccccn1 | -79.6% (inactive)
O=S(=O)(c1ccc2c(c1)OCCO2)N1CCc2ccccc21 | 25.9% (inactive)
NS(=O)(=O)c1ccc(CNC(=O)c2cccc(S(=O)(=O)N3CCc4ccccc43)c2)cc1 | 23.1% (inactive)
CC(O)c1ccc(OCCN(C)c2ccccn2)cc1 (stereo unspecified) | -135% (inactive)
COc1ccc(-c2csc3ncnc(N4CCN(S(=O)(=O)c5ccccc5C#N)CC4)c23)cc1 | 33.6% (inactive)
CCN1CCCC1CNC(=O)c1ccc2c(c1)NC(=O)/C(=C\c1ccccc1F)S2 (stereo unspecified) | 56.9% (active)
